The values below come from paper PMC4336329 (PLoS ONE, 2015).

Screen size: about 310,000 compounds; about 14,000 (4.5%) showed an effect of 50% or more. The effect is printed as a negative number. The sample as a whole holds a higher share of strong results than the screen did.
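Further: peak tail current of the secondary pulse compared with the same well before compound.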

Chain of human ether-à-go-go-related gene (hERG) potassium channel (Q12809 whole entry, looked up): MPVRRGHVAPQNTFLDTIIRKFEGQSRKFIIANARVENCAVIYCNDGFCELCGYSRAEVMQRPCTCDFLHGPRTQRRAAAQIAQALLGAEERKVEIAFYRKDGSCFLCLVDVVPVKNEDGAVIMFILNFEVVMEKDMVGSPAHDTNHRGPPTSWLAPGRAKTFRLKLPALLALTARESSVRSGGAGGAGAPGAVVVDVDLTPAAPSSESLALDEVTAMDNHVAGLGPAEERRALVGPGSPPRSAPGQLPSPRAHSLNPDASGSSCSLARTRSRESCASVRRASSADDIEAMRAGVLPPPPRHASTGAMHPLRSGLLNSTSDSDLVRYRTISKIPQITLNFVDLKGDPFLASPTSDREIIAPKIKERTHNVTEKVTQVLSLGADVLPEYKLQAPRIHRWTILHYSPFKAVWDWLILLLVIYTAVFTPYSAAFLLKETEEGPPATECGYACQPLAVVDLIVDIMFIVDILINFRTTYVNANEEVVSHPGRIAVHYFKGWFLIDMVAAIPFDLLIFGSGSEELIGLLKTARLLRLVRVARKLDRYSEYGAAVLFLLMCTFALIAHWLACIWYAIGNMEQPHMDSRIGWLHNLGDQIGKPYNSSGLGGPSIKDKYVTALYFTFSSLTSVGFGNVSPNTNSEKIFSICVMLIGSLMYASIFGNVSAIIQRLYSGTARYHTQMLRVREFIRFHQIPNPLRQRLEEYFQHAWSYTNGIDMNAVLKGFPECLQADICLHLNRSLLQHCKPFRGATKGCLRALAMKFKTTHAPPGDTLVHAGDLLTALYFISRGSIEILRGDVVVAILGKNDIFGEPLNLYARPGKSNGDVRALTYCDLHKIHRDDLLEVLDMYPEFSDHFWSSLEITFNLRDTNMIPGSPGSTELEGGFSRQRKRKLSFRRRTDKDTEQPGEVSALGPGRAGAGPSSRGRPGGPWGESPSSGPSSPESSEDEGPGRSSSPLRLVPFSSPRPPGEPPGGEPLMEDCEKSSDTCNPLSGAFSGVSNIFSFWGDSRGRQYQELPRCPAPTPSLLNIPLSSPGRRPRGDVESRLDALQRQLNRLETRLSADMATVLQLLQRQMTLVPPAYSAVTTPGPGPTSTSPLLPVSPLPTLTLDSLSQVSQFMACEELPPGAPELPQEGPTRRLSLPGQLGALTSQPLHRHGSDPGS

This assay addresses human ether-à-go-go-related gene (hERG) potassium channel (human, UniProt Q12809). Briefly: primary screen, population patch clamp on CHO cells stably expressing hERG; higher = less effect of the substance.
Regarding `COc1cccc(CNCC(O)(c2ccc(Cl)cc2)c2ccc(Cl)cc2)c1`, the “hERG current change (%, negative = inhibition) at 10uM” value was determined as -12.2%. The result for `C=CCN1C2CCCC1CC(NC(=O)Nc1cccc(C(C)=O)c1)C2` (stereo not drawn) reads 5.52%; that for `O=C(/C=C/c1c(Cl)cccc1Cl)N1CCN(c2ncccn2)CC1`, -72.7%. The result for `CCOC(=O)c1sc(N(Cc2ccccc2)C(=O)COC(=O)c2ccccc2O)nc1C` reads -5.14%. To `CC(C)c1csc(CN2CCCC(CCC(=O)NCc3ccccc3F)C2)n1` (stereo not drawn) belongs -34.3%.

As to `CN(Cc1ccc(C#CCCO)cc1)CC1CCCN(CCc2ccc(Cl)cc2)C1` (stereo not drawn), the “hERG current change (%, negative = inhibition) at 10uM” value is on record as -70.9%. Turning to `c1csc(-c2nn3c(Cn4nnc5ccccc54)nnc3s2)c1`, the “hERG current change (%, negative = inhibition) at 10uM” value turned out to be 16.6%. To `O=C(COC(=O)c1cc([N+](=O)[O-])ccc1N1CCOCC1)c1ccc(Br)cc1` belongs -44.6%; to `O=C(CN1C(=O)S/C(=C\c2ccccc2F)C1=O)NCCCn1ccnc1`, -9.34%.

Regarding `COc1ccccc1N1CCN(C(=O)CCC(=O)N2CCN(c3ccc(F)cc3)CC2)CC1`, the “hERG current change (%, negative = inhibition) at 10uM” value is recorded as -17%. The result for `CCC1CCCCN1CC(=O)Nc1cc(C)nn1-c1nc(C)cc(C)n1` (stereo not drawn) reads -58.8%.

As to `O=C1OC(c2ccc([N+](=O)[O-])cc2)=N/C1=C/N1CC2CC(C1)c1cccc(=O)n1C2` (stereo not drawn), the “hERG current change (%, negative = inhibition) at 10uM” value is recorded as -55.1%. To `CCOC(=O)Cc1cc(=O)c2c(=O)n(-c3ccccc3)[nH]c2[nH]1` belongs 9.55%; to `COc1ccc(NC(=O)/C=C/c2ccccc2[N+](=O)[O-])c(OC)c1`, 4.66%; to `COc1ccccc1-c1cc(C(=O)NCCCN2CCOCC2)no1`, -28%. To `COc1ccc(S(=O)(=O)N/N=C/c2ccc(OCCN3CCOCC3)c(OC)c2)cc1` belongs 1.42%.

With `COc1ccc(CC(=O)Nc2nc3ccc(F)cc3s2)cc1S(=O)(=O)N1CCOCC1`, the “hERG current change (%, negative = inhibition) at 10uM” value is given as -19.4%. The result for `CN(C)C(=O)c1nc2ccc(Cl)cn2c1CN1CCCC(OCc2cccnc2)C1` (stereo not drawn) reads -57.9%; that for `CC(=O)Oc1ccc(/C=N/NC(=O)c2ccc(N(C)S(=O)(=O)c3ccccc3)cc2)cc1`, 12.8%. The result for `COc1ccc(-n2nc3c(N4CCC(C(=O)NC5CCCCC5)CC4)nnc(C)c3c2C)cc1` reads -5.39%. To `COc1cc(CN2CCN(Cc3ccc4cc(F)ccc4n3)CC2CCO)cc(OC)c1` (stereo not drawn) belongs -64.4%; to `O=c1[nH]c2cc3c(cc2cc1CN(Cc1cccnc1)C(=S)NCc1ccco1)OCCO3`, -5.62%; to `O=S(=O)(Nc1ccc(Cc2ccncc2)cc1)c1ccc(Cl)cc1`, 12.4%. Take `O=c1c2ccccc2nc2n1C(CBr)CS2` (stereo not drawn): the “hERG current change (%, negative = inhibition) at 10uM” value is recorded as 15.6%. On to `COc1ccc(/C=C2\C(=O)NC(=O)N(CCC3=CCCCC3)C2=O)c(OC)c1`, for which the “hERG current change (%, negative = inhibition) at 10uM” value is 24.6%. Turning to `COC(=O)c1ccc(CSc2nc(C)nc3c2c(=O)n(C)c(=O)n3C)o1`, the “hERG current change (%, negative = inhibition) at 10uM” value was 14.7%. The result for `Cc1ccn2c(CNCC3OCCc4ccccc43)c(C(=O)N3CCCCCC3)nc2c1` (stereo not drawn) reads -62.9%. To `O=C1CCC(=O)N1CC(=O)N1c2ccccc2Sc2ccccc21` belongs 3.19%; to `O=C(O)c1ccc(Cl)c(S(=O)(=O)N2CCCCCC2)c1`, -8.34%; to `CCc1nn(CC(=O)NCCCc2ccccc2)c(=O)c2cc3cc(F)ccc3n12`, 1.58%.

For the molecule `Cc1cc(C(=O)NC2CC(C)(C)Cc3c2cnn3-c2ccccc2)n[nH]1` (stereo not drawn), the “hERG current change (%, negative = inhibition) at 10uM” value was -19.2%. To `COc1cc2c(cc1OC)CN(c1ccc(C(F)(F)F)cn1)CC2` belongs 15.9%. To `Cc1ccc(OCC(=O)NC(C)c2ccccc2)cc1` (stereo not drawn) belongs -1.19%; to `O=C(C1=C[C@H](C2CCCCC2)C[C@H](OCc2ccc(CO)cc2)O1)N1CCN(Cc2ccc3c(c2)OCO3)CC1`, -18.3%. For the molecule `Cc1cccc(-n2ncc3c2CCCC3NC(=O)CCc2ccncc2)c1C` (stereo not drawn), the “hERG current change (%, negative = inhibition) at 10uM” value is given as 4.95%. The result for `O=C(CSc1cn(Cc2cccc(F)c2)c2ccccc12)NCc1ccc(F)cc1` reads 9.86%. To `CC(=O)N(C)C1=C(O)c2ccccc2C(=O)C1=O` belongs 22.3%; to `CCc1cc(C(c2cccc(OC)c2)N2CCOCC2)c(NC(=O)c2ccccc2)s1` (stereo not drawn), -1.91%; to `N#CC1CCCc2c1[nH]c1ccc([N+](=O)[O-])cc21` (stereo not drawn), 12.5%.

Consider `O=S(=O)(NCC(c1cccnc1)N1CCN(c2ccccc2)CC1)c1cccs1` (stereo not drawn), for which the “hERG current change (%, negative = inhibition) at 10uM” value is recorded as -60.4%. To `O=C(CSc1ncnc2c1cnn2-c1ccccc1Cl)N1CCN(C(=O)c2ccco2)CC1` belongs -65.7%. Take `COCC1CCCN(Cc2cn(-c3ccccc3F)nc2-c2cc(C)sc2C)C1` (stereo not drawn): the “hERG current change (%, negative = inhibition) at 10uM” value is recorded as -39.4%.
